The results in this text go back to PubChem BioAssay (NCATS).

Several values for one entry are separate records, joined by “and”; a condition that tells them apart may be missing. Identical values can stand only once. Records with an inconclusive call do not appear. Activity calls are given as the source filed them. Unless noted, calls come from the whole dose curve; as a rule, active = well fitted curve in the direction sought with a large enough effect; inconclusive = small, poorly fitted or top-dose-only effect, or another doubt; inactive = no such curve, though single readings can be large; an effect the other way counts as inactive or inconclusive.

Experiment [1] in a line: qHTS for inhibitors of adenylyl cyclases using a fission yeast platform: a pilot screen against the NCATS LOPAC library (AID 1347410). In a few lines:
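Growth medium went into the plates first, then compounds were pinned (final up to 57 µM), then CHP2027 yeast were added. Plates were incubated overnight (18 h) at 30C in the dark, and GFP was measured by laser scanning cytometry.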
A general note: qHTS replaces the single test concentration by a dilution series.

Experiment [2] can be described thus: qHTS to identify inhibitors of the type 1 interferon - major histocompatibility complex class I in skeletal muscle: primary screen against the NCATS Mechanism Interrogation Plate v5.0 (MIPE) Libary (AID 1347411). Note: nearly all actives have a fitted effect of over 65% in size. Note: potency is the fitted concentration of half-maximal effect. In short, it runs like this: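 HLA-B HiBit myoblasts, dexamethasone-free medium + 4 ng/ml IFN-b, 24 h compound, 11-pt 1:3 from 46 uM final. Readout: Nano-Glo HiBiT lytic luminescence after 10 min lysis, RT.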

Experiment [3] concerns the target Protein phosphatase 1D (Homo sapiens) (UniProt O15297). Briefly: RapidFire Mass Spectrometry qHTS Assay for Modulators of WT P53-Induced Phosphatase 1 (WIP1) (AID 1347424). Note: series mostly up to about 63 µM. In short, it runs like this:
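RapidFire MS readout of dephosphorylated VEPPL-S-QETFS product, with 1 uM isotope-labelled peptide standard. Reaction: 10 nM WIP1, 2 uM phosphopeptide substrate, 5 min, room temperature, after 1 h compound preincubation; stopped with 0.5% formic acid.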

The nature of experiment [4]: Validation qHTS assay for inhibitors of Activation Induced Cytidine Deaminase (AID): UDG Counterscreen signal (AID 1347427). In short, it runs like this: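 Fluorescence at 560 nm excitation, 665 nm emission reports UDG signal after 250 mM NaOH (2x) addition and 30 min. Enzymes (AID 1 uM, UDG 2 U/mL, at 4/3x) preincubated 10 min with compound, then 4 h with 4x 250 nM DJC20/DJC23 substrate at room temperature.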

In experiment [5] the target is Single-stranded DNA cytosine deaminase (Homo sapiens) (UniProt Q9GZX7). Briefly: Validation qHTS assay for inhibitors of Activation Induced Cytidine Deaminase (AID): AID signal (AID 1347429). In short, it runs like this: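 AID+UDG coupled FRET deamination; cpds up to 114 uM final; DJC20/DJC23 substrate, 4 hr RT; NaOH stop, 30 min RT; read Ex 540/Em 590.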
Experiment [6] can be described thus: Primary qHTS for inhibitors of La Crosse Virus (LACV) - induced cell death in SH-SY5Y cells (AID 1508616).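 Note: top concentration of the series differs between compounds; higher means more rescue of cells from virus-induced death.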 In a few lines:
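Cytopathicity rescue screen: compounds pinned onto SH-SY5Y cells, which are then infected with LACV (MOI 0.01) and held 6 days at 37C. Percent activity is scaled between infected DMSO control and uninfected DMSO control.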

Experiment [7] has as its target Calcium and integrin-binding protein 1 (Homo sapiens) (UniProt Q99828). Briefly: Validation qHTS for Identification of Calcium Integrin Binding protein 1 (CIB1) Competitor (AID 1508618). In short, it runs like this:
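CIB1-GST (1 uM final) incubated 15 min at room temperature with compounds (up to 114 uM), then FITC-labelled alphaIIb peptide (100 nM) added. FP read (Ex 480/Em 540) after 15 min, pH 7.4 buffer containing 5 mM CaCl2.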

For experiment [8] the target is unchanged. Kind of experiment: Primary qHTS for Identification of Calcium Integrin Binding Protein 1 (CIB1) Competitor (AID 1508620). Note: potency is the fitted concentration of half-maximal effect. In short, it runs like this:
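Fluorescence polarization competition: GST-tagged CIB1 (1 uM final) preincubated with compound 15 min at room temperature, then FITC-labelled alphaIIb peptide (100 nM final) added. After 15 min at room temperature, polarization read at Ex 480/Em 540.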

The target of the next experiment is Papain (Carica papaya) (UniProt P00784). Briefly: Primary qHTS assay for inhibitors of the protease papain (AID 1645873).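 Note: papain turnover of Z-FR-AMC read as the AMC fluorescence gain over 10 min; series mostly up to about 50 µM.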
Experiment [9] can be described thus: Primary qHTS for inhibitors of nuclear receptor binding SET domain protein 2 (NSD2) in an isogenic RCH-ACV NSD2 p.E1099K mutant (9B) (AID 1645876). Note: nearly all actives have a fitted effect of over 70% in size. Note: potency is the fitted concentration of half-maximal effect.
The target in experiment [10] is Protein phosphatase 1D (Homo sapiens) (UniProt O15297). Kind of experiment: Rhodamine-PBP qHTS Assay for Modulators of WT P53-Induced Phosphatase 1 (WIP1) (AID 1347425). In short, it runs like this:
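The read-out is the change in Rhodamine-PBP fluorescence (f1 - f0, ex 525/em 598 nm) as Pi is released, read each minute for 11 min. Final reaction: 5 nM WIP1, 10 uM phosphopeptide VEPPL-pS-QETFS, 10 uM Rh-PBP, 50 mM Tris-HCl pH 7.5, 30 mM MgCl2. Compound was preincubated with enzyme for 1 hour at room temperature.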

Experiment [11] concerns the target Cytochrome P450 2D6 (Homo sapiens) (UniProt P10635). Kind of experiment: Cytochrome P450 family 2 subfamily D member 6 (CYP2D6) small molecule antagonists: luciferase biochemical (cell-free) qHTS assay (AID 1645840; active = well fitted curve in the direction sought with a large enough effect in the repeat runs; an effect the other way counts as inactive or inconclusive; note: nearly all actives have a fitted effect of over 55% in size; note: potency is the fitted concentration of half-maximal effect). In a few lines:
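P450-Glo CYP2D6 system: proluciferin substrate converted by enzyme to luciferin, read by luminescence proportional to activity. Enzyme-substrate mix with compound 10 min at room temperature, then NADPH regeneration 1 h before detection reagent.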

The target in experiment [12] is Cytochrome P450 2C9 (Homo sapiens) (UniProt P11712). Kind of experiment: Cytochrome P450 family 2 subfamily C member 9 (CYP2C9) small molecule antagonists: luciferase biochemical (cell-free) qHTS assay (AID 1645842; active = well fitted curve in the direction sought with a large enough effect in the repeat runs; an effect the other way counts as inactive or inconclusive; note: nearly all actives have a fitted effect of over 55% in size; note: potency is the fitted concentration of half-maximal effect). In short, it runs like this: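 P450-Glo CYP2C9 system: proluciferin substrate with enzyme in mix containing 0.4% BSA, 10 min at room temperature, then NADPH regeneration solution added and incubated 1 h at 37C. Detection reagent stopped reaction; luminescence read after 20 min as RLU.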

Experiment [13] has as its target Calcium and integrin-binding protein 1 (Homo sapiens) (UniProt Q99828). Kind of experiment: Confirmatory qHTS for Identification of Calcium Integrin Binding Protein 1 (CIB1) Competitor (AID 1508617). Note: potency is the fitted concentration of half-maximal effect; nearly all actives have a fitted effect of over 65% in size. Conditions: CIB1 binding competition assay, biochemical qHTS. In a few lines:
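Compounds at up to 114 uM final met 1 uM GST-tagged CIB1 for 15 min at room temperature (HEPES pH 7.4, 5 mM CaCl2). FITC-labelled alphaIIb peptide, 100 nM, added; polarization read after 15 min more.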

A short description of experiment [14]: A High-Content qHTS Against Drug Library for the Identification of Small Molecules that Inhibit DYT1 Early Onset Primary Dystonia-Associated Cell Pathology (AID 1645839; calls by dose curve; note: series mostly up to about 46 µM). In short, it runs like this:
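Cells were seeded and left for 24 h, then dosed with compound alongside tetracycline induction of mutant EGFP-TorsinA. They were incubated for 48 h, fixed in 4% paraformaldehyde, permeabilized and imaged for mislocalization (%pathology) and cell count.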

For experiment [15], the target named is N-terminal Xaa-Pro-Lys N-methyltransferase 1 (Homo sapiens) (UniProt Q9BV86). Kind of experiment: Confirmatory qHTS for Inhibitors of N-terminal methyltransferase 1 (NTMT1): MTaseGlo Assay (AID 1645874).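 Note: luminescence from SAH made as NTMT1 methylates SPKRIA peptide using SAM; series mostly up to about 100 µM; nearly all actives have a fitted effect of over 65% in size.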 In a few lines: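 MTase-Glo luminescence measured SAH formed by 125 nM NTMT1 from 100 uM SAM and 1 uM SPKRIA peptide over 30 min at room temperature, following 15 min compound preincubation. Percent inhibition against no-enzyme and DMSO controls gave 4-parameter Hill fits.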
Sequence of N-terminal Xaa-Pro-Lys N-methyltransferase 1 (Homo sapiens) (Q9BV86 whole entry, looked up): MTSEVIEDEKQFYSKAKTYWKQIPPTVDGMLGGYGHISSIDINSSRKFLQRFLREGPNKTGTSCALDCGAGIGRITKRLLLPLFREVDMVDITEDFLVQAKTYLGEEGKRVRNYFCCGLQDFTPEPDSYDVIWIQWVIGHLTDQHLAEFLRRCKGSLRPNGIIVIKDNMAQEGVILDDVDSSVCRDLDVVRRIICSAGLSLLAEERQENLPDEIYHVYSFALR

Sequence of Cytochrome P450 2D6 (Homo sapiens) (P10635 whole entry, looked up): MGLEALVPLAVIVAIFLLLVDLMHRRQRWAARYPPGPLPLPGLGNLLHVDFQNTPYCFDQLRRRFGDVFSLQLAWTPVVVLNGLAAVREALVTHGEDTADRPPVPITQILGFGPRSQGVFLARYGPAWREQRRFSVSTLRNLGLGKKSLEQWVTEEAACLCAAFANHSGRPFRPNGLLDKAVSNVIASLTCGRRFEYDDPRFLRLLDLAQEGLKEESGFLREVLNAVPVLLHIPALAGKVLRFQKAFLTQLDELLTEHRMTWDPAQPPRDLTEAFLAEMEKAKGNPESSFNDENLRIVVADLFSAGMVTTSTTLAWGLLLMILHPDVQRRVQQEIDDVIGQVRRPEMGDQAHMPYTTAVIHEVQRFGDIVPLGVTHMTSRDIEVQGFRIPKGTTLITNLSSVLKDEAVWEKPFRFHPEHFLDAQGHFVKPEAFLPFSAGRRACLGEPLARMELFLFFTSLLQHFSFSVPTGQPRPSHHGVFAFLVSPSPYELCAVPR
Sequence of Calcium and integrin-binding protein 1 (Homo sapiens) (Q99828 whole entry, looked up): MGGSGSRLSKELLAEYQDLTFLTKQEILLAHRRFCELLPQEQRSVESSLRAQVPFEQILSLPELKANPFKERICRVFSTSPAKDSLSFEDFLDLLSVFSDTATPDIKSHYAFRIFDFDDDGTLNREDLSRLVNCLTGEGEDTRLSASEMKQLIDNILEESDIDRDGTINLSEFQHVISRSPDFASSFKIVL
Sequence of Cytochrome P450 2C9 (Homo sapiens) (P11712 whole entry, looked up): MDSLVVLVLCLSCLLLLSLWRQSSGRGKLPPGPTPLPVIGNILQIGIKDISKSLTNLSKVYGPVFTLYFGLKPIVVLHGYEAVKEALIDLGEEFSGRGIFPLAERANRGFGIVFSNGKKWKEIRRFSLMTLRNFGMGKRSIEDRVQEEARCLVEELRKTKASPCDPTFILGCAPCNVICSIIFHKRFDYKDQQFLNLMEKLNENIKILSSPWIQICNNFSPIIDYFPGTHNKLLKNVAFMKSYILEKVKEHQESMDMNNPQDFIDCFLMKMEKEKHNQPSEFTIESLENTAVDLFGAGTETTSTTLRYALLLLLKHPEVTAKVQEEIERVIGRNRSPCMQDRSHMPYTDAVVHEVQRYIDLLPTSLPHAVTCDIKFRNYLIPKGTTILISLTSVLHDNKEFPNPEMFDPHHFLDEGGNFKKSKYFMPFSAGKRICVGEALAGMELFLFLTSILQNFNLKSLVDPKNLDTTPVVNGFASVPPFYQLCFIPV
Sequence of Protein phosphatase 1D (Homo sapiens) (O15297 whole entry, looked up): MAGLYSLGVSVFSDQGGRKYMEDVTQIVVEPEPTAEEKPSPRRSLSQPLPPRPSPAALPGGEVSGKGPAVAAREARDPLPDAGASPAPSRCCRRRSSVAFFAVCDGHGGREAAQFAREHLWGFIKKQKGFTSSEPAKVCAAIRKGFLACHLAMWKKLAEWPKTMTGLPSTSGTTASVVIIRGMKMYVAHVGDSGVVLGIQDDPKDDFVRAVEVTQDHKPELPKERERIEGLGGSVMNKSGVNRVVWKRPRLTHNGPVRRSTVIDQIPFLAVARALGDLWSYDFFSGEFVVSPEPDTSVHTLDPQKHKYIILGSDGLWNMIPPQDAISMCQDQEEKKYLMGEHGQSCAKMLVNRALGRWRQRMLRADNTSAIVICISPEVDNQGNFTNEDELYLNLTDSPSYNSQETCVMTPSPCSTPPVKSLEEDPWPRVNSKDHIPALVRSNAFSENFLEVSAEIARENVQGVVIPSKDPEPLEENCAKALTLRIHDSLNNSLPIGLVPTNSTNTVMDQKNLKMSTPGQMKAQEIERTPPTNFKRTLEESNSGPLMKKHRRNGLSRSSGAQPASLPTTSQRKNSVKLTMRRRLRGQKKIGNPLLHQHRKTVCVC
Sequence of Single-stranded DNA cytosine deaminase (Homo sapiens) (Q9GZX7 whole entry, looked up): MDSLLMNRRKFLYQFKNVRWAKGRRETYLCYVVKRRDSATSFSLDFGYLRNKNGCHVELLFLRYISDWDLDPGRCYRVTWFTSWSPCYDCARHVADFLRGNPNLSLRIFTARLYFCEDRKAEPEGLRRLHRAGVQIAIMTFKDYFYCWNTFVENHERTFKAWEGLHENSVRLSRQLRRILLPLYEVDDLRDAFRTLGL
Sequence of Papain (Carica papaya) (P00784 whole entry, looked up, the tested form may be a part): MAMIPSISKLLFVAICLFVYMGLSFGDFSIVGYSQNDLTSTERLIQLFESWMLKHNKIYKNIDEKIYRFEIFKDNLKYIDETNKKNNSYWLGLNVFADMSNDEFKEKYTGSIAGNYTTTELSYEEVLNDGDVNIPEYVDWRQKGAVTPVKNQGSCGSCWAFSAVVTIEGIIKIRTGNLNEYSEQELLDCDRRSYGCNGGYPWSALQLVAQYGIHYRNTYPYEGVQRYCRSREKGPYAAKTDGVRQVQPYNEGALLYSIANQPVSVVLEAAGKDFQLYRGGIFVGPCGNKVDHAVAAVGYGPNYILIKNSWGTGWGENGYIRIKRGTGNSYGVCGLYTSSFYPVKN

For the molecule `Oc1ccc(/C=C/c2cc(O)cc(O)c2)cc1`, the molecule was classed as inactive in [1], in experiment [3], in experiment [4], in experiment [5], in experiment [6] and in [7]. Moreover, the outcome in the experiment with Papain (Carica papaya) was inactive. The Potency entry in experiment [2] and in experiment [8] was “inactive” in each case. The Potency in [9] was 9340 nM (active).
Take `NC[C@H]1O[C@H](O[C@H]2[C@H](O)[C@@H](O[C@H]3O[C@H](CO)[C@@H](O)[C@H](N)[C@H]3O)[C@H](N)C[C@@H]2N)[C@H](N)C[C@@H]1O`: the Potency result in experiment [2] and in experiment [9] was “inactive” in each case.
With `Nc1ccc(N=Nc2ccccc2)c(N)n1`, the molecule was called inactive in experiment [3], in experiment [10] and in [6]. Also, the Potency in experiment [11] was 17.4 µM (active); in [12], 13.8 µM (active).
For the molecule `C[C@]12CC[C@@H]3c4ccc(OC(=O)c5ccccc5)cc4CC[C@H]3[C@@H]1CC[C@@H]2O`, the Potency result in experiment [8] and in experiment [11] was “inactive” each time.
In the case of `O=C1c2ccccc2C(=O)c2c1ccc(O)c2O`, the molecule was classed as inactive in [3], in experiment [10], in [6] and in experiment [14]. Also, the Potency is 17.8 µM (active) in experiment [13] and 35.5 µM (active) in experiment [8].
As to `C=CC[N+]1([C@H]2C[C@H]3[C@@H]4CC[C@H]5C[C@H](O)[C@@H](N6CCOCC6)C[C@]5(C)[C@H]4CC[C@]3(C)[C@H]2OC(C)=O)CCCC1`, the Potency entry in experiment [2] and in experiment [9] was “inactive” throughout.
For `C/C(=C\C(=O)OCCCCCCCCC(=O)O)C[C@@H]1OC[C@H](C[C@@H]2O[C@H]2[C@@H](C)[C@H](C)O)[C@@H](O)[C@H]1O`, the Potency entry in [8] is “inactive”.
As for `CC(=O)NCCCS(=O)(=O)O`, the Potency result in experiment [2], in experiment [11], in experiment [12] and in [9] was “inactive” each time.
For the molecule `CN(C)CCCSc1ccccc1NC(=O)/C=C/c1ccccc1`, the result in experiment [3], in experiment [10], in [6] and in experiment [14] was inactive. Further, the Potency result in experiment [8], in experiment [12] and in experiment [9] was “inactive” each time. The Potency in [11] is 0.347 µM (active).
In the case of `O=C(OCc1ccccc1)c1ccc(O)cc1`, the molecule was classed as inactive in experiment [3], in experiment [10], in [6] and in experiment [14]. Also, the Potency result in [8] is “inactive”.
Turning to `CNC(=O)[C@H](Cc1c[nH]c2ccccc12)NC(=O)[C@@H](CC(=O)NO)CC(C)C`, the Potency entry in experiment [2] and in experiment [9] was “inactive” each time.
`CC(=O)Oc1cccc2c1C(=O)c1c(OC(C)=O)cc(C(=O)O)cc1C2=O`: the outcome in experiment [3], in experiment [10], in experiment [6] and in [14] was inactive. In addition, the Potency result in experiment [12] and in [9] was “inactive” in each case.
Take `CN[C@@H]1[C@@H](O)[C@@H](O[C@@H]2[C@@H](O)[C@H](O[C@H]3O[C@H](CN)[C@@H](O)[C@H](O)[C@H]3O)[C@@H](N)C[C@H]2NC(=O)C(O)CN)OC[C@]1(C)O` (stereo partly specified): the Potency result in experiment [2] and in [9] was “inactive” in each case.
Consider `C[C@H]1O[C@@H](O[C@H]2[C@@H](O)C[C@H](O[C@H]3[C@@H](O)C[C@H](O[C@H]4CC[C@@]5(C)[C@H](CC[C@@H]6[C@@H]5C[C@@H](O)[C@]5(C)[C@@H](C7=CC(=O)OC7)CC[C@]65O)C4)O[C@@H]3C)O[C@@H]2C)C[C@H](O)[C@@H]1O`, for which the Potency in experiment [2] is 0.037 µM (active); in [9], 40.9 nM (active) and 66.1 nM (active). Also, the Potency entry in experiment [8], in experiment [11] and in experiment [12] was “inactive” in each case.
For `CC(C)Cc1ccc([C@@H](C)C(=O)NS(C)(=O)=O)cc1`, the Potency entry in [2] and in experiment [9] was “inactive” each time.
On to `CO[C@H]1C[C@@H]2CC[C@@H](C)[C@@](O)(O2)C(=O)C(=O)N2CCCC[C@H]2C(=O)O[C@H]([C@H](C)C[C@@H]2CC[C@@H](OC(=O)C(C)(CO)CO)[C@H](OC)C2)CC(=O)[C@H](C)/C=C(\C)[C@@H](O)[C@@H](OC)C(=O)[C@H](C)C[C@H](C)/C=C/C=C/C=C/1C`, for which, in experiment [8], the Potency entry is “inactive”. In addition, the Potency in [9] is 204 nM (active).
Consider `COc1ccc([C@@H]2CC(=O)c3c(O)cc(O[C@@H]4O[C@H](CO[C@@H]5O[C@@H](C)[C@H](O)[C@@H](O)[C@H]5O)[C@@H](O)[C@H](O)[C@H]4O)cc3O2)cc1O`, for which the Potency entry in [2] and in experiment [9] was “inactive” each time.
On to `CCN(CC)CCOCCOC(=O)C(CC)(CC)c1ccccc1`, for which the Potency entry in experiment [8] was “inactive”. Also, the Potency in experiment [11] is 3.01 µM (active).
As to `CC[C@H]1OC(=O)[C@H](C)[C@@H](O[C@H]2C[C@@](C)(OC)[C@@H](O)[C@H](C)O2)[C@H](C)[C@@H](O[C@@H]2O[C@H](C)C[C@H](N(C)C)[C@H]2O)[C@](C)(O)C[C@@H](C)CN(C)[C@H](C)[C@@H](O)[C@]1(C)O`, the Potency entry in [2], in experiment [11], in experiment [12] and in experiment [9] was “inactive” in each case.
`COc1cc(C)c(/C=C/C(C)=C/C=C/C(C)=C/C(=O)O)c(C)c1C`: the Potency result in experiment [2] was “inactive”. In addition, the call in [15] was inactive.
For `CCC[C@@H]1C[C@@H](C(=O)N[C@@H]([C@H]2O[C@H](SC)[C@H](O)[C@@H](O)[C@H]2O)[C@H](C)Cl)N(C)C1`, the Potency entry in experiment [2] and in experiment [9] was “inactive” in each case.
As to `CCCCC[C@H](O)/C=C/[C@H]1[C@H](O)CC(=O)[C@@H]1CCCCCCC(=O)O`, in experiment [2], the Potency entry was “inactive”. In addition, the Potency in experiment [9] is 66.1 nM (active).
Consider `CC(C)(C)c1ccc(CN2CCN(C(c3ccccc3)c3ccc(Cl)cc3)CC2)cc1` (stereo unspecified), for which the Potency entry in [8], in experiment [11] and in experiment [12] was “inactive” throughout.
